Data on twelve molecules can be found in PubChem BioAssay AID1508601 (ICCB-Longwood Screening Facility, Harvard Medical School, 2020).

Structures are written as SMILES. Several values for one entry are separate records, joined by “and”; a condition that tells them apart may be missing. Identical values can stand only once. About 85 (1%) of roughly 5,700 compounds were called active. Cut-off read from the data, not from the text of the source: active = p53-positive nuclei above about 36% (passing the limit was not always enough); inactive = the rest. The sample as a whole holds a higher share of actives than the screen did.

Experiment [1] is described as follows: p53 stabilisation in HPV-positive human cells, imaging, p53-positive nuclei imaging, 24 h, 48 h (AID 1508601). The conditions noted are these: 24/48 h.
Experiment [2] deals with Cellular tumor antigen p53 (Homo sapiens) (UniProt P04637). Described as above. The conditions noted are these: 24/48 h, stronger effect = higher value.
Cellular tumor antigen p53 (Homo sapiens), sequence (P04637 whole entry, looked up): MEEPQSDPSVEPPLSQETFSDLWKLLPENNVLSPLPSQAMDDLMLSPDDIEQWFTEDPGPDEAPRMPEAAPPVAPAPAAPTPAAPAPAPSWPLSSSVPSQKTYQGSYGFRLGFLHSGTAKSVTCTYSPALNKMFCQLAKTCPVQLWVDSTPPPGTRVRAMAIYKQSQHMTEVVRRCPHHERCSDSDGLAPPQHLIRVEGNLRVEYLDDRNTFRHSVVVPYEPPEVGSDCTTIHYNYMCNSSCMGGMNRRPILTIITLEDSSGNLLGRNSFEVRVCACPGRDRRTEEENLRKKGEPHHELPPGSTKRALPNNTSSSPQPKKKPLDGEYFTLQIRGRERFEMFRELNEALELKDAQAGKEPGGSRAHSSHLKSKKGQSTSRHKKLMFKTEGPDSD
Where [3] appears, read: measured here: cell number at 24 h, Library stock concentration: 10 mM.
Where [4] appears, read: measured here: cell number at 48 h, Library stock concentration: 10 mM.
Setting [5] is: Library stock concentration: 10 mM.
[6] abbreviates: measured here: p53 positive nuclei at 24 h, Library stock concentration: 10 mM.
[7] abbreviates: measured here: cell number at 24 h, Library stock concentration: 80 uM.
Setting [8] is: measured here: cell number at 24 h, Library stock concentration: 400 uM.
Where [9] appears, read: measured here: cell number at 24 h, Library stock concentration: 2 mM.
[10] abbreviates: measured here: cell number at 24 h, Library stock concentration: 3.33 mM.
Setting [11] is: measured here: cell number at 48 h, Library stock concentration: 80 uM.
[12] abbreviates: measured here: cell number at 48 h, Library stock concentration: 400 uM.
Setting [13] is: measured here: cell number at 48 h, Library stock concentration: 2 mM.
[14] abbreviates: measured here: cell number at 48 h, Library stock concentration: 3.33 mM.
Where [15] appears, read: Library stock concentration: 80 uM.
Setting [16] is: Library stock concentration: 400 uM.
The mark [17] stands for this setting: Library stock concentration: 2 mM.
[18] abbreviates: Library stock concentration: 3.33 mM.
Where [19] appears, read: measured here: p53 positive nuclei at 24 h, Library stock concentration: 80 uM.
[20] abbreviates: measured here: p53 positive nuclei at 24 h, Library stock concentration: 400 uM.
[21] abbreviates: measured here: p53 positive nuclei at 24 h, Library stock concentration: 2 mM.
Where [22] appears, read: measured here: p53 positive nuclei at 24 h, Library stock concentration: 3.33 mM.
Setting [23] is: measured here: cell number at 24 h, concentration not given here.
Where [24] appears, read: measured here: cell number at 48 h, concentration not given here.
Setting [25] is: measured here: p53 positive nuclei at 24 h, concentration not given here.

Regarding `C#CCOc1ccc2c(c1)c(-c1ccc(C(C)C)cc1)nc(=O)n2C(C)C`, the nuclei count, normalised in experiment [1] (measured here: cell number at 24 h, Library stock concentration: 46 uM) stood at 104%; in experiment [1] (measured here: cell number at 24 h, Library stock concentration: 278 uM) it was 110%; in experiment [1] (measured here: cell number at 24 h, Library stock concentration: 1.67 mM), 104%; in experiment [1] (setting [3]), 112%; in experiment [1] (measured here: cell number at 48 h, Library stock concentration: 46 uM), 101%; in experiment [1] (measured here: cell number at 48 h, Library stock concentration: 278 uM), 101%. The nuclei count, normalised in experiment [1] (measured here: cell number at 48 h, Library stock concentration: 1.67 mM) came out at 97.6%; in experiment [1] (setting [4]), 101%. Further, the p53-positive nuclei, normalised is -0.166% (inactive) in experiment [2] (Library stock concentration: 46 uM); 0.0283% (inactive) in experiment [2] (Library stock concentration: 278 uM); 0.0841% (inactive) in experiment [2] (Library stock concentration: 1.67 mM); -0.00718% (inactive) in experiment [2] (setting [5]); -0.153% in experiment [2] (measured here: p53 positive nuclei at 24 h, Library stock concentration: 46 uM); -0.218% in experiment [2] (measured here: p53 positive nuclei at 24 h, Library stock concentration: 278 uM). Also, the p53-positive nuclei, normalised was -0.0911% in experiment [2] (measured here: p53 positive nuclei at 24 h, Library stock concentration: 1.67 mM) and -0.218% in experiment [2] (setting [6]).

With `O=C(O)C=Cc1ccc(Cn2ccnc2)cc1`, the nuclei count, normalised in experiment [1] (setting [7]) is 111%; in experiment [1] (setting [8]), 104%; in experiment [1] (setting [9]) it was 103%; in experiment [1] (setting [10]), 103% and 107%; in experiment [1] (setting [3]), 108%; in experiment [1] (setting [11]), 108%. For the same molecule, the nuclei count, normalised in experiment [1] (setting [12]) was 104%; in experiment [1] (setting [13]) it was 103%; in experiment [1] (setting [14]), 110% and 99.3%; in experiment [1] (setting [4]), 103%. The p53-positive nuclei, normalised is 0.0181% (inactive) in experiment [2] (setting [15]); 0.0683% (inactive) in experiment [2] (setting [16]); 0.0233% (inactive) in experiment [2] (setting [17]); -0.0503% (inactive) and -0.0965% (inactive) in experiment [2] (setting [18]); -0.178% (inactive) in experiment [2] (setting [5]); 0.0685% in experiment [2] (setting [19]). Further, the p53-positive nuclei, normalised was 0.0107% in experiment [2] (setting [20]); 0.0098% in experiment [2] (setting [21]); -0.252% and -0.232% in experiment [2] (setting [22]); -0.12% in experiment [2] (setting [6]).

Take `CCCCCCCCNC(=O)Cc1c(C)n(C(=O)c2ccc(Cl)cc2)c2ccc(OC)cc12`: the nuclei count, normalised in experiment [1] (setting [23]) was found to be 104%; in experiment [1] (setting [24]), 112%. Further, the p53-positive nuclei, normalised was 0.0988% (inactive) in experiment [2] (concentration not given here) and -0.0319% in experiment [2] (setting [25]).

Consider `O=C1CCCc2occ(C(=O)N3CCc4[nH]nc(C5CCC5)c4C3)c21`, for which the nuclei count, normalised in experiment [1] (setting [23]) was determined as 110%; in experiment [1] (setting [24]), 114%. In addition, the values for the p53-positive nuclei, normalised in experiment [2] (concentration not given here) and in experiment [2] (setting [25]) were -0.00738% (inactive) and -0.086%, respectively.

In the case of `OCCCCCNc1nccc(-c2cnn(-c3ccc(F)cc3)c2)n1`, the nuclei count, normalised in experiment [1] (setting [23]) and in experiment [1] (setting [24]) was 103% each time. Besides, the p53-positive nuclei, normalised in experiment [2] (concentration not given here) is -0.0141% (inactive); in experiment [2] (setting [25]), 0.508%.

On to `OCCCNc1cc(-c2ccnc(Nc3cccc(Cl)c3)n2)ccn1`, for which the nuclei count, normalised was determined as 46% in experiment [1] (setting [7]); 37.5% in experiment [1] (setting [8]); 37% in experiment [1] (setting [9]); 36.9% in experiment [1] (setting [3]); 28.8% in experiment [1] (setting [11]); 20.8% in experiment [1] (setting [12]). The nuclei count, normalised in experiment [1] (setting [13]) was 22.2%; in experiment [1] (setting [4]) it was 23.8%. In addition, the p53-positive nuclei, normalised was 75.9% (active) in experiment [2] (setting [15]); 41.8% (inactive) in experiment [2] (setting [16]); 16.5% (inactive) in experiment [2] (setting [17]); 8.11% (inactive) in experiment [2] (setting [5]); 23.9% in experiment [2] (setting [19]); 2.63% in experiment [2] (setting [20]). The p53-positive nuclei, normalised in experiment [2] (setting [21]) amounted to 2.24%; in experiment [2] (setting [6]), 1.34%.

Turning to `OCCCCCNc1nccc(-c2cnn(-c3ccccc3F)c2)n1`, the values for the nuclei count, normalised in experiment [1] (setting [23]) and in experiment [1] (setting [24]) were 112% and 73.8%, respectively. Further, the p53-positive nuclei, normalised in experiment [2] (concentration not given here) is 0.562% (inactive); in experiment [2] (setting [25]), -0.0884%.

For `NC(=Nc1ccc(F)cc1)NO`, the nuclei count, normalised is 101% in experiment [1] (setting [23]) and 95.3% in experiment [1] (setting [24]). The p53-positive nuclei, normalised in experiment [2] (concentration not given here) was 0.0683% (inactive); in experiment [2] (setting [25]) it was -0.0286%.

`O=C(C=Cn1cnc(-c2cc(C(F)(F)F)cc(C(F)(F)F)c2)n1)N1CC(F)(F)C1`: the nuclei count, normalised in experiment [1] (setting [10]) amounted to 66.2%; in experiment [1] (setting [14]), 53%. For the same molecule, the figures for the p53-positive nuclei, normalised in experiment [2] (setting [18]) and in experiment [2] (setting [22]) were 0.0748% (inactive) and -0.238%, respectively.

Turning to `O=C(O)CCC/C=C\C[C@H]1C(=O)C[C@@H](O)[C@@H]1/C=C/[C@@H](O)CCc1ccccc1`, the nuclei count, normalised amounted to 102% in experiment [1] (setting [23]) and 107% in experiment [1] (setting [24]). Moreover, the results for the p53-positive nuclei, normalised in experiment [2] (concentration not given here) and in experiment [2] (setting [25]) were 0.0806% (inactive) and 0.0378%, respectively.

Take `Cc1nn(C)cc1-c1ccnc(N2CCCC(c3nc4c(C)cccc4[nH]3)C2)n1` (stereo not drawn): the nuclei count, normalised in experiment [1] (setting [23]) stood at 103%; in experiment [1] (setting [24]) it was 106%. Moreover, the p53-positive nuclei, normalised in experiment [2] (concentration not given here) is -0.267% (inactive); in experiment [2] (setting [25]), -0.151%.

On to `CC1(C)S[C@@H]2C(NC(=O)C(C(=O)O)c3ccccc3)C(=O)N2C1C(=O)O` (stereo partly drawn), for which the nuclei count, normalised in experiment [1] (setting [10]) turned out to be 119%; in experiment [1] (setting [14]), 111%. In addition, the figures for the p53-positive nuclei, normalised in experiment [2] (setting [18]) and in experiment [2] (setting [22]) were -0.208% (inactive) and -0.327%, respectively.
